# According to publication PMC7862700, “An all-to-all approach to the identification of sequence-specific readers for epigenetic DNA modifications on cytosine”:
# How the values were obtained:
# Assay in all cases: DAPPL (digital affinity profiling via proximity ligation, sequencing); 10 mM Tris-HCl pH 7.5, 50 mM NaCl, 1 mM DTT, 4% glycerol, room temperature, 30 min; GST-TFs on glutathione beads, 16-mer random dsDNA library, 0.1% formaldehyde crosslink after washing; high values mean tight binding
# [1] = target: T1, FLI1 (Homo sapiens, UniProt Q01543 1-452); settings: protein: recombinant; tags: N-terminal GST; dsDNA, one strand shown
# T1 sequence: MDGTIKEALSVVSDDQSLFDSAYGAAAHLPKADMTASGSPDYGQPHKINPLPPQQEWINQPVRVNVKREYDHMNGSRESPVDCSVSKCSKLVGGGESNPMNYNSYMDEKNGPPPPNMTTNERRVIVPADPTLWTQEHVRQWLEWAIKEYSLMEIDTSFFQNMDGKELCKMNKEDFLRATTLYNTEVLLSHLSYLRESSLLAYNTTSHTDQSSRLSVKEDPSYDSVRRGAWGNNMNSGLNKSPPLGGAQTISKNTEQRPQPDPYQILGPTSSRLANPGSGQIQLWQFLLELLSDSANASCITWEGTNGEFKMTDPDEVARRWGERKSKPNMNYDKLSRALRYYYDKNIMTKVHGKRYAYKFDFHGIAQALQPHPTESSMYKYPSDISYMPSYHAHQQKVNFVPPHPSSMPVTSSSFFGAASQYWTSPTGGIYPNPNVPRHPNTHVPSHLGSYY
# Procedure, shortened: (§1)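 Each value of binding signal is a hexamer's read frequency for a factor divided by the same hexamer's frequency in the tag-only sample. Barcoded, bead-captured GST fusions of human transcription factors made in yeast were pooled with that sample and incubated with 200 nmole of a random double-stranded 16-mer DNA library in Tris/NaCl/DTT/glycerol buffer at room temperature for 30 min. Washing, 0.1% formaldehyde crosslinking, proximity ligation, PCR and Illumina NextSeq500 sequencing followed.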
# [2] = target: T2, ELK1 (Homo sapiens, UniProt P19419 1-428); settings: protein: recombinant; tags: N-terminal GST; dsDNA, one strand shown
# T2 sequence: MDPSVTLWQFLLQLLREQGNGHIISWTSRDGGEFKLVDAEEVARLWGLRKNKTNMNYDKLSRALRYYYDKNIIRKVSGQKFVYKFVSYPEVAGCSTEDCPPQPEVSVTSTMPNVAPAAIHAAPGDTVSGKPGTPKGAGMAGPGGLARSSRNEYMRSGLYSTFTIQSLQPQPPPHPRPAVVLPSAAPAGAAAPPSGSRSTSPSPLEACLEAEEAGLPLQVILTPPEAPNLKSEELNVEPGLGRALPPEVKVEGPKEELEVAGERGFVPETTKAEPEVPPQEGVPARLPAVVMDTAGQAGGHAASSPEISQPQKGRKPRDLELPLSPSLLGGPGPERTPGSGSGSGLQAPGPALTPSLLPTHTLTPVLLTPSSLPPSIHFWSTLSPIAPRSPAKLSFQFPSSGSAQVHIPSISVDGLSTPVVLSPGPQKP
# Procedure, shortened: as §1
# [3] = target: T3, GABPA (Homo sapiens, UniProt Q06546 1-454); settings: protein: recombinant; tags: N-terminal GST; dsDNA, one strand shown
# T3 sequence: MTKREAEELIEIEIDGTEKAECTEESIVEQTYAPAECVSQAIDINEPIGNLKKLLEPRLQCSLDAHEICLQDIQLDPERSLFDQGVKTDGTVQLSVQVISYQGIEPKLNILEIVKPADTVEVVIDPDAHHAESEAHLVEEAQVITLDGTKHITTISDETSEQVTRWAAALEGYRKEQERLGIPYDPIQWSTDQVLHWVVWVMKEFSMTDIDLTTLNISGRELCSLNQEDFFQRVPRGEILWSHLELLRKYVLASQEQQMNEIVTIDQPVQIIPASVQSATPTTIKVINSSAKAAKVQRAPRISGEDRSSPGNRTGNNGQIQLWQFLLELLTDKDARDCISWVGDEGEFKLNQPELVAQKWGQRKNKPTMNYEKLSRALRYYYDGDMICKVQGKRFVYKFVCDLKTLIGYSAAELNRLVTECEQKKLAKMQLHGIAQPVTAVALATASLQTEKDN
# Procedure, shortened: as §1
# [4] = target: T4, ERG (Homo sapiens, UniProt P11308 1-479); settings: protein: recombinant; tags: N-terminal GST; dsDNA, one strand shown
# T4 sequence: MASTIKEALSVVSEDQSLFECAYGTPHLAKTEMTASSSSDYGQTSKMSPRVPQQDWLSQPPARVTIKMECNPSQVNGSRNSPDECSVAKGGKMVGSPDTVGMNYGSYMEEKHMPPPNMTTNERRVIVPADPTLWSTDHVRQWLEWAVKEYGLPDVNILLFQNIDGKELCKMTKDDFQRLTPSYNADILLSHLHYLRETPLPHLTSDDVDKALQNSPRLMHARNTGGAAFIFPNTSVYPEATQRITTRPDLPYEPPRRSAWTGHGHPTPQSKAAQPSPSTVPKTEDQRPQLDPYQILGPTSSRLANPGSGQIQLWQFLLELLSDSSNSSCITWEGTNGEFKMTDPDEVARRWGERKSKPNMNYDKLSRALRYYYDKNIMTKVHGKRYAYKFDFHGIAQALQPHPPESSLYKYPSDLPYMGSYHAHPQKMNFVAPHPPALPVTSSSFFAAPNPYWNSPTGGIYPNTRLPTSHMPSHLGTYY
# Procedure, shortened: as §1
# [5] = target: ELF1 (Homo sapiens, UniProt P32519 1-619); settings: protein: recombinant; tags: N-terminal GST; dsDNA, one strand shown
# Procedure, shortened: as §1
# [6] = target: T5, EHF (Homo sapiens, UniProt Q9NZC4 1-300); settings: protein: recombinant; tags: N-terminal GST; dsDNA, one strand shown
# T5 sequence: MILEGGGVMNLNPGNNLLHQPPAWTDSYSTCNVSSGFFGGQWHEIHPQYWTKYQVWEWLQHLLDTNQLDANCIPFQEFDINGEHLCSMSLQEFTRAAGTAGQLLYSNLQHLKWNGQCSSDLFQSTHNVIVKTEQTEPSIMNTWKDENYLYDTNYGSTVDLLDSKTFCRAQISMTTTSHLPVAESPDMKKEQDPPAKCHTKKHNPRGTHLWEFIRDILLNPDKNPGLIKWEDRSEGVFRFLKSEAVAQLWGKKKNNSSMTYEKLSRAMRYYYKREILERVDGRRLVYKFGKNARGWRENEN
# Procedure, shortened: as §1
# [7] = target: SPI1 (Homo sapiens, UniProt P17947 1-270); settings: protein: recombinant; tags: N-terminal GST; dsDNA, one strand shown
# Procedure, shortened: as §1
# [8] = target: SPIB (Homo sapiens, UniProt Q01892 1-262); settings: protein: recombinant; tags: N-terminal GST; dsDNA, one strand shown
# Procedure, shortened: as §1
# [9] = target: T6, ELK3 (Homo sapiens, UniProt P41970 1-407); settings: protein: recombinant; tags: N-terminal GST; dsDNA, one strand shown
# T6 sequence: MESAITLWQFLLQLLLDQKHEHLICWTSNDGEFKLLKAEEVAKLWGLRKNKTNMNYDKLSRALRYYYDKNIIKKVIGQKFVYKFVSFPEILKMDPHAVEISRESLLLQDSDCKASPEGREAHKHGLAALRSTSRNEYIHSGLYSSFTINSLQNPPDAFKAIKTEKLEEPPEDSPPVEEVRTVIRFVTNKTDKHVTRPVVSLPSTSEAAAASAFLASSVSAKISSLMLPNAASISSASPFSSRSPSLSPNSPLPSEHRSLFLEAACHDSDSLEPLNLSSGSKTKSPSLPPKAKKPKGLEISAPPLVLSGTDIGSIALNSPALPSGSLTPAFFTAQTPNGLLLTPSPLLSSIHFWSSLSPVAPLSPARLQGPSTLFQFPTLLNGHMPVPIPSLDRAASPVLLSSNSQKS
# Procedure, shortened: as §1
# [10] = target: T7, FEV (Homo sapiens, UniProt Q99581 1-238); settings: protein: recombinant; tags: N-terminal GST; dsDNA, one strand shown
# T7 sequence: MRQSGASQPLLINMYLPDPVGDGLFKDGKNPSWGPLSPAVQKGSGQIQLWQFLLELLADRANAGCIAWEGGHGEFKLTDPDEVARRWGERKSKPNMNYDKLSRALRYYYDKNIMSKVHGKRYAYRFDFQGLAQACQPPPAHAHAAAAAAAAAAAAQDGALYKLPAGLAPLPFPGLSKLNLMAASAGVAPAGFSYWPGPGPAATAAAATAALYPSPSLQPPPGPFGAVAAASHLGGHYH
# Procedure, shortened: as §1
# [11] = target: ETV5 (Homo sapiens, UniProt P41161 1-510); settings: protein: recombinant; tags: N-terminal GST; dsDNA, one strand shown
# Procedure, shortened: as §1
# [12] = target: HSF1 (Homo sapiens, UniProt Q00613 1-529); settings: protein: recombinant; tags: N-terminal GST; chain copies: 3; dsDNA, one strand shown
# Procedure, shortened: as §1
# [13] = target: T8, SPIC (Homo sapiens, UniProt Q8N5J4 1-248); settings: protein: recombinant; tags: N-terminal GST; dsDNA, one strand shown
# T8 sequence: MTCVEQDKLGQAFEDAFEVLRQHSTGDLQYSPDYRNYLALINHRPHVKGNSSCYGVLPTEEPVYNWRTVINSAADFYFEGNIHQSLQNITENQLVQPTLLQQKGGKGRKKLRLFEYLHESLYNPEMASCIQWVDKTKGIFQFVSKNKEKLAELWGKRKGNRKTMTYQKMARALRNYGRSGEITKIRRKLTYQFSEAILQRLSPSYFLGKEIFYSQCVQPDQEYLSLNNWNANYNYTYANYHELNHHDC
# Procedure, shortened: as §1
# [14] = target: ELF4 (Homo sapiens, UniProt Q99607 1-663); settings: protein: recombinant; tags: N-terminal GST; dsDNA, one strand shown
# Procedure, shortened: as §1
# [15] = target: T9, ELK4 (Homo sapiens, UniProt P28324-2 1-405); settings: protein: recombinant; tags: N-terminal GST; dsDNA, one strand shown
# T9 sequence: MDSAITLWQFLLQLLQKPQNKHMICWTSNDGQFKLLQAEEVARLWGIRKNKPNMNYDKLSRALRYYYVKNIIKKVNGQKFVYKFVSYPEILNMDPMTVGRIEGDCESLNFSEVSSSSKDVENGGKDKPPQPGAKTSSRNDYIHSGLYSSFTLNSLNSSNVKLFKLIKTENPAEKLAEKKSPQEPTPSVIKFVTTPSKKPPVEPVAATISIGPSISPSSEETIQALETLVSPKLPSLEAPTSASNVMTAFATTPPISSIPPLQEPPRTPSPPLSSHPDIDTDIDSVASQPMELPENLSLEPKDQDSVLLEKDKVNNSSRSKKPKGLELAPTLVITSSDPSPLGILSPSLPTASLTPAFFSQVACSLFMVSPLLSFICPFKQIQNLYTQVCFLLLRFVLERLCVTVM
# Procedure, shortened: as §1
# [16] = target: T10, ETV2 (Homo sapiens, UniProt O00321 1-342); settings: protein: recombinant; tags: N-terminal GST; dsDNA, one strand shown
# T10 sequence: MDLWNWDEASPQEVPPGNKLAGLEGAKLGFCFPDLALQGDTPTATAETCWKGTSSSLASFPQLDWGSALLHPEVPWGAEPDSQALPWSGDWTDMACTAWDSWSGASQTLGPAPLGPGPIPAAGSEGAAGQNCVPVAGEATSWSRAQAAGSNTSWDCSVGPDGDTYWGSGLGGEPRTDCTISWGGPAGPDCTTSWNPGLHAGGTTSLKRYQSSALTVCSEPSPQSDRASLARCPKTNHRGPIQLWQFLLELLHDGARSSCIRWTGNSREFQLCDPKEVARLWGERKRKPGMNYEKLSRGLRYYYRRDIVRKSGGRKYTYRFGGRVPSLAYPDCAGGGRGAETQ
# Procedure, shortened: as §1
# [17] = target: T11, ELF3 (Homo sapiens, UniProt P78545 1-371); settings: protein: recombinant; tags: N-terminal GST; dsDNA, one strand shown
# T11 sequence: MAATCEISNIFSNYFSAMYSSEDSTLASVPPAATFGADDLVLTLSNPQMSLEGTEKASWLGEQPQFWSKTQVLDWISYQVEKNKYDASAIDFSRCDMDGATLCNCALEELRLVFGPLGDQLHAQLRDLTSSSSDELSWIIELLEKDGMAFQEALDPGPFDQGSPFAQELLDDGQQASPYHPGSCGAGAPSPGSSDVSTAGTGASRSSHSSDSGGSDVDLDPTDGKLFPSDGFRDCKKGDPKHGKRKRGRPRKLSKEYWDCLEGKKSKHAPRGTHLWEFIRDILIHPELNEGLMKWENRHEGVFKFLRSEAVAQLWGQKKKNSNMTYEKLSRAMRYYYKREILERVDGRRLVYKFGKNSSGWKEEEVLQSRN
# Procedure, shortened: as §1
# [18] = target: CRX (Homo sapiens, UniProt O43186 1-299); settings: protein: recombinant; tags: N-terminal GST; dsDNA, one strand shown
# Procedure, shortened: as §1
# [19] = target: ETV1 (Homo sapiens, UniProt P50549 1-477); settings: protein: recombinant; tags: N-terminal GST; dsDNA, one strand shown
# Procedure, shortened: as §1
# Sequence of ETV1 (P50549 whole entry): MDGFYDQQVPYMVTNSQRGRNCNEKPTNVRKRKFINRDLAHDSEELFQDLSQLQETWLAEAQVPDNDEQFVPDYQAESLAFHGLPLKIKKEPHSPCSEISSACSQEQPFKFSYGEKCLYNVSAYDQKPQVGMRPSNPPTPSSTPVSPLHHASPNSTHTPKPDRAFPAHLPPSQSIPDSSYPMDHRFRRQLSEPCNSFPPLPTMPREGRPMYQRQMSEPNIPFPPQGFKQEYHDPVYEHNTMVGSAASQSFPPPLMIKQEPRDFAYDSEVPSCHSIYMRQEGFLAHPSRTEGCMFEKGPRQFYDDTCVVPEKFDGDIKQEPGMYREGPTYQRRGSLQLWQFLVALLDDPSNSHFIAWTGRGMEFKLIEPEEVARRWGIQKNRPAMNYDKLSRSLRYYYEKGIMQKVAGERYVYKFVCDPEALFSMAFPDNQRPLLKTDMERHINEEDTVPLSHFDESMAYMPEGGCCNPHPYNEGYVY
# Sequence of CRX (O43186 whole entry): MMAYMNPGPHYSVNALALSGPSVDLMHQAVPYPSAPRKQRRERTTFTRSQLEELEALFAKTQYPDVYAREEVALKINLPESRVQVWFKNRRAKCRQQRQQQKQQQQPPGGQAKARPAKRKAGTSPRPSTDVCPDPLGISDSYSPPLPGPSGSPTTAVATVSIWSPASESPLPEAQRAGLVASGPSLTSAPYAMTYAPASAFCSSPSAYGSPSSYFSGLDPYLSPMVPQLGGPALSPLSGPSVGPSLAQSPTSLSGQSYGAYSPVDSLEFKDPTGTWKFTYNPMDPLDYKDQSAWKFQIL
# Sequence of HSF1 (Q00613 whole entry): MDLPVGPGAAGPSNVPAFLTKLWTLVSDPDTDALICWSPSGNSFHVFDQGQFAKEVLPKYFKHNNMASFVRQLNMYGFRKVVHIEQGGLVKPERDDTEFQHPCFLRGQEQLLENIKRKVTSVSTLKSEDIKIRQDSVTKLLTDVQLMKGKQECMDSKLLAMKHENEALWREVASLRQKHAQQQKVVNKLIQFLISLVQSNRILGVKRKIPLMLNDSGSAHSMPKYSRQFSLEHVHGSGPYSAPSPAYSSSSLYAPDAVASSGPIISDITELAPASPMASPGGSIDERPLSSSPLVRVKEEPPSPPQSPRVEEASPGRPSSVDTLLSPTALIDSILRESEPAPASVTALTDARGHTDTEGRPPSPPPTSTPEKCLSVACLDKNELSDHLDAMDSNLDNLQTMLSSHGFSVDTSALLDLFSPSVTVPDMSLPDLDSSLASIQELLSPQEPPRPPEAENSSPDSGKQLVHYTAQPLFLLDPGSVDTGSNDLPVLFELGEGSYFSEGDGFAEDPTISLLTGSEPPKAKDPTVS
# Sequence of ETV5 (P41161 whole entry): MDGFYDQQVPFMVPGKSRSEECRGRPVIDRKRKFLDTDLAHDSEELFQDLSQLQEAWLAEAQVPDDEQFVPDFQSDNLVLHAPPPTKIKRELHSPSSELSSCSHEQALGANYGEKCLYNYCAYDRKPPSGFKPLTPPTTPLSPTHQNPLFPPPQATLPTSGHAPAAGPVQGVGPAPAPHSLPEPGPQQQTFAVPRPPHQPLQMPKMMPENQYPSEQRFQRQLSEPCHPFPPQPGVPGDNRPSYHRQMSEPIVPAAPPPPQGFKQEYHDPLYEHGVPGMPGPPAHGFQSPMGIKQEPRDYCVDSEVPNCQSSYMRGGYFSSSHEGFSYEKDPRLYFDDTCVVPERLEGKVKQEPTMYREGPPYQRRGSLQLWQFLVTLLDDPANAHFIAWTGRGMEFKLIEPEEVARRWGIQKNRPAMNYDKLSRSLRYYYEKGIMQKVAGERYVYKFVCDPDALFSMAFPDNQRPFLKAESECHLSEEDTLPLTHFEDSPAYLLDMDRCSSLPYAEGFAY
# Sequence of SPIB (Q01892 whole entry): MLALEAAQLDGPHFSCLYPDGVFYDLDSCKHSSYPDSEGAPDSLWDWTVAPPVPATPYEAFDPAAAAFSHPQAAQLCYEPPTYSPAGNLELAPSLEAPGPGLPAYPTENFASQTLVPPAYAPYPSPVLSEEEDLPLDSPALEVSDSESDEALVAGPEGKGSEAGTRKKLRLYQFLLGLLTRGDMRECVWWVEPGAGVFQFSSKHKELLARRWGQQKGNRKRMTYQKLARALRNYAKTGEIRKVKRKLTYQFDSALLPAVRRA
# Sequence of ELF4 (Q99607 whole entry): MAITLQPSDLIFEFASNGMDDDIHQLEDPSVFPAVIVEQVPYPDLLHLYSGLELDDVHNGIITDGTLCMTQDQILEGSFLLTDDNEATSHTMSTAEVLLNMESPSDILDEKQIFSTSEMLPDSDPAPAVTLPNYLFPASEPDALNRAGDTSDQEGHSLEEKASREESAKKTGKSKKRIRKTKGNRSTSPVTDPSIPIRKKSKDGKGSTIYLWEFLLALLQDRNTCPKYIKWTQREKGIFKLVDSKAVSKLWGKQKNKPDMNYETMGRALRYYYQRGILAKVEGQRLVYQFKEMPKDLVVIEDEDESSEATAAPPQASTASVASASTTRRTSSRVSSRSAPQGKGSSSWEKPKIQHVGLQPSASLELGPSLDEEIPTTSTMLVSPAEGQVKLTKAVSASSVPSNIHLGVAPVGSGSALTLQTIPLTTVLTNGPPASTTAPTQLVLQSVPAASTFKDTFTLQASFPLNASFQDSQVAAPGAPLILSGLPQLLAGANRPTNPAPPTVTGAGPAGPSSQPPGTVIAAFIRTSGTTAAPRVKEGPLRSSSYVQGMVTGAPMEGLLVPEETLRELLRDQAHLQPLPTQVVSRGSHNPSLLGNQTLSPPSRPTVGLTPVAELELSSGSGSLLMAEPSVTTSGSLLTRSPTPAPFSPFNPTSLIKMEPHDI
# Sequence of ELF1 (P32519 whole entry): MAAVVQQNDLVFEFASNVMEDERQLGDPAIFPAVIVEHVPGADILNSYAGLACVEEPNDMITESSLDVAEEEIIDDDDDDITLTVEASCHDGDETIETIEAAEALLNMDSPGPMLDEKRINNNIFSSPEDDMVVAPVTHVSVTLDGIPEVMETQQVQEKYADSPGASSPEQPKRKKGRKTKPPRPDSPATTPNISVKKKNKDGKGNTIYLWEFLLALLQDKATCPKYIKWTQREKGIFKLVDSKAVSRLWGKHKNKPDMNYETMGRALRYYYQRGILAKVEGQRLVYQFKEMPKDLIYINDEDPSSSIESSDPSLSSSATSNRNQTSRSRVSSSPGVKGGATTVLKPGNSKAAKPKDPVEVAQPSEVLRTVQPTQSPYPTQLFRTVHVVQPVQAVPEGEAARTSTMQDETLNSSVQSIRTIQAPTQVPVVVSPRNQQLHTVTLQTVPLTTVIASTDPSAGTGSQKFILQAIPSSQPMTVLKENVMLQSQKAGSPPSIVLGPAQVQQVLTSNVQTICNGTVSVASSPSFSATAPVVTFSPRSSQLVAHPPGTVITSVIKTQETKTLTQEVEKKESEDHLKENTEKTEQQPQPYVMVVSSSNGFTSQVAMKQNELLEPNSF
sequence,measurement,setting,value
GCTCTA,binding signal,[1],"1.17 fold enrichment (6-mer frequency, TF over GST control)"
same,binding signal,[2],"1.09 fold enrichment (6-mer frequency, TF over GST control)"
same,binding signal,[3],"1.11 fold enrichment (6-mer frequency, TF over GST control)"
same,binding signal,[4],"1.24 fold enrichment (6-mer frequency, TF over GST control)"
same,binding signal,[5],"1.13 fold enrichment (6-mer frequency, TF over GST control)"
same,binding signal,[6],"1.23 fold enrichment (6-mer frequency, TF over GST control)"
same,binding signal,[7],"1.04 fold enrichment (6-mer frequency, TF over GST control)"
same,binding signal,[8],"1.09 fold enrichment (6-mer frequency, TF over GST control)"
same,binding signal,[9],"1.09 fold enrichment (6-mer frequency, TF over GST control)"
same,binding signal,[10],"1.15 fold enrichment (6-mer frequency, TF over GST control)"
same,binding signal,[11],"1.21 fold enrichment (6-mer frequency, TF over GST control)"
same,binding signal,[12],"1.34 fold enrichment (6-mer frequency, TF over GST control)"
same,binding signal,[13],"1.26 fold enrichment (6-mer frequency, TF over GST control)"
same,binding signal,[14],"1.21 fold enrichment (6-mer frequency, TF over GST control)"
same,binding signal,[15],"1.07 fold enrichment (6-mer frequency, TF over GST control)"
same,binding signal,[16],"1.19 fold enrichment (6-mer frequency, TF over GST control)"
same,binding signal,[17],"1.28 fold enrichment (6-mer frequency, TF over GST control)"
same,binding signal,[18],"1.36 fold enrichment (6-mer frequency, TF over GST control)"
same,binding signal,[19],"1.11 fold enrichment (6-mer frequency, TF over GST control)"
